Assay [1] can be described thus: qHTS assay to identify small molecule antagonists of the retinoic acid receptor (RAR) signaling pathway (AID 1159552; note: nearly all actives have a fitted effect of over 50% in size). In a few lines:
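Antagonism of retinol-induced RARE reporter activity was measured in C3RL4 cells. Exposure to compounds and 1 uM final retinol lasted 6 hr at 37 C, with luminescence as endpoint.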
A general note: qHTS replaces the single test concentration by a dilution series.

Assay [2] is described as follows: qHTS assay to identify small molecule antagonists of the estrogen related receptor (ERR) signaling pathway from Tox21 library - cell viability counter screen (AID 1224834). Note: nearly all actives have a fitted effect of over 30% in size. In short, it runs like this: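 CellTiter-Fluor fluorescence, read after 30 min at 37 C, measures viability of ERR cells. Cells plated at 2,000/well and incubated 6 h before pin-tool compound addition, then exposed 17.5 hours at 37 C.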

Assay [3] has as its target Luciferin 4-monooxygenase (Photinus pyralis) (UniProt P08659). Briefly: qHTS assay to identify small molecule inhibitors of firefly luciferase (AID 1224835). Note: nearly all actives have a fitted effect of over 25% in size. In a few lines: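 Quantitative HTS format; KM concentrations of both substrates. Purified P. pyralis FLuc activity quantified from luminescence images.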
Assay [4] can be described thus: qHTS assay to identify small molecule agonists of the retinoic acid receptor (RAR) signaling pathway (AID 1159553). In a few lines: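 Luminescence was measured 30 min after luciferase reagent addition at room temperature. Before that, C3RL4 reporter cells (1,000 per well, plated overnight) were treated with compound for 6 hr at 37 C and 5% CO2.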

Potency data for 9 molecules are collected here from PubChem BioAssay (Tox21).

Records with an inconclusive call do not appear. The source made the active and inactive calls. Calls come from the whole dose curve; as a rule, active = well fitted curve in the direction sought with a large enough effect in the repeat runs; inconclusive = weak or mixed curves; inactive = no such curve, though single readings can be large; an effect the other way counts as inactive or inconclusive.
Potency is the fitted concentration of half-maximal effect.

Sequence of Luciferin 4-monooxygenase (Photinus pyralis) (P08659 whole entry, looked up): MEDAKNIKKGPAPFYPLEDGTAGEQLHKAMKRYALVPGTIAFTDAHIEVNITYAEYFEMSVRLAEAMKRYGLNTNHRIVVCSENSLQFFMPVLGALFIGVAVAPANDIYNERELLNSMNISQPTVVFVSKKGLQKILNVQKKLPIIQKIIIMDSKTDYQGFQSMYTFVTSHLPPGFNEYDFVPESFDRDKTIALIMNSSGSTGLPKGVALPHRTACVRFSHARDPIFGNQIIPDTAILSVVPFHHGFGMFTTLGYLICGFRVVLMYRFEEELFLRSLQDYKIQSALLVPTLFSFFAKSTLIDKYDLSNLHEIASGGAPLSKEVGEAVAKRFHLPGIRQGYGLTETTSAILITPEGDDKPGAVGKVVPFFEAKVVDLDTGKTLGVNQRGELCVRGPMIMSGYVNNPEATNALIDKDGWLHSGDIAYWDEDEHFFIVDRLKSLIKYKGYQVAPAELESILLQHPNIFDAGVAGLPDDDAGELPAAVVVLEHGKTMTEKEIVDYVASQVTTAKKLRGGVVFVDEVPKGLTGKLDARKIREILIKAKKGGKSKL

On to `O[C@@H](c1cc(C(F)(F)F)nc2c(C(F)(F)F)cccc12)[C@H]1CCCCN1`, for which the Potency in assay [1] was 23.7 µM (active); in assay [2], 29.8 µM (active). In assay [3], the Potency entry is “inactive”.
For the molecule `NC1(c2ccc(-c3nc4ccn5c(=O)[nH]nc5c4cc3-c3ccccc3)cc2)CCC1`, the figures for the Potency in assay [1] and in assay [2] were 11.9 µM (active) and 13.3 µM (active), respectively. Further, the Potency entry in assay [3] was “inactive”.
On to `CCN(CC)CCOC(=O)C1(C2CCCCC2)CCCCC1`, for which, in assay [3], the Potency entry was “inactive”.
Same read-out and setting: the entry for `CCCCCCCCCCOCC(O)CN` (stereo unspecified) is “inactive”.
`Oc1ccc(-c2ccc(O)cc2)cc1`: the Potency result in assay [4] was “inactive”. The Potency in assay [3] was 40.2 µM (active).
Turning to `C=CC(=O)OCCOCC(CC)(COCCOC(=O)C=C)COCCOC(=O)C=C`, the Potency in assay [1] is 31.9 µM (active); in assay [4], 7.14 µM (active); in assay [2] it was 16 µM (active). For the same molecule, in assay [3], the Potency entry was “inactive”.
On to `NC(=O)c1nc(-c2cccc(-c3cc(F)ccc3OCC(F)(F)C(F)(F)F)c2)n[nH]1`, for which the Potency result in assay [4] and in assay [3] was “inactive” each time.
Regarding `CCC(C)c1cc([N+](=O)[O-])cc([N+](=O)[O-])c1OC(=O)OC(C)C` (stereo unspecified), the Potency in assay [1] is 34.4 µM (active); in assay [2], 24.3 µM (active). The Potency entry in assay [4] and in assay [3] was “inactive” each time.
Consider `CCc1ccc(O)c(C(C)(C)C)c1`, for which the Potency result in assay [3] is “inactive”.
